From PubChem
Sampled rows, rich in hits. Any-hit rate of the full collection: about 2.6%.
KLF5 inh = kruppel-like factor 5 inhibition; AID 1700; 290,000 tested, 0.23% active; DLD-1 KLF5 promoter-luciferase reporter, luminescence; inhibition, % at 5 µM;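 active means inhibition above a per-plate limit of that plate's mean compound inhibition plus 3 SD, cut at about 60% in these data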;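 further: higher means less KLF5 promoter-driven luciferase light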
IEC-6 cytotox = IEC-6 cytotoxicity, counter-screen for KLF5 inhibitors. luminescence viability. inhibition, % at 5 µM. 290,000 tested, 0.78% active
Ba/F3 V617F tox = lowers viability of Ba/F3 cells expressing EpoR and JAK2V617F. ATP luminescence. inhibition, % at 5.6 µM. 220,000 tested, 1.1% active. AID 1446;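 active means inhibition above the campaign mean plus 3 SD over all tested compounds, cut at about 24% in these data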;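 further: cytokine-independent growth of Ba/F3 cells driven by EpoR plus mutant JAK2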
FID counter = fluorescent intercalator displacement, NS3 helicase counter-screen; DNA fluorescent intercalator displacement, fluorescence; inhibition, % at 7.9 µM; 290,000 tested, 0.17% active; in the data active means inhibition above about 37%;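 further: higher means more ethidium bromide displaced from hairpin DNA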
BaF3 parental = counter-screen for JAK2V617F inhibitors: parental Ba/F3 viability inhibitors; CellTiter-Glo ATP luminescence; inhibition, % at 5.6 µM; 220,000 tested, 1.1% active; AID 1486;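 active means inhibition above a per-campaign cutoff, the mean inhibition of all tested compounds plus 3 SD, cut at about 27% in these data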
GPR7 antag = human neuropeptides B/W receptor 1 antagonism; inhibition, % at 4.4 µM; GPR7-expressing cells, fluorescence antagonist assay; 290,000 tested, 1.1% active; P48145; in the data active means inhibition above about 16%, passing the limit was not always enough;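 further: cells stimulated with the agonist NPW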
Target sequence (P48145 whole entry, looked up): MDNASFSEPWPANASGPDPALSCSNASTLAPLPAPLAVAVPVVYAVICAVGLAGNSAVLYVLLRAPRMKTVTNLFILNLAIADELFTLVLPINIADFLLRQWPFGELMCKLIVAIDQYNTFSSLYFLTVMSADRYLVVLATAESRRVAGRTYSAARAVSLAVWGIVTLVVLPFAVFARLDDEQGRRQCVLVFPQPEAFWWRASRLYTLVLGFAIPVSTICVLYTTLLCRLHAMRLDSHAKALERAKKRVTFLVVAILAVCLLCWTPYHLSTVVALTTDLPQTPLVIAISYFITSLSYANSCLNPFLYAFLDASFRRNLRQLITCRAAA
IEC-6 tox confirm = confirmation of cytotoxic compounds in rat IEC-6 intestinal epithelial cells; shares compounds with IEC-6 cytotox; IEC-6 rat intestinal epithelial viability, luminescence; inhibition, % at 5 µM; 1,900 tested, 63% active
A number is an active result; n = inactive; x = no result shown. Unless noted, no stated cut-off is given here; in the data, active means inhibition above about 22%; inactive means the rest.

SMILES	KLF5 inh	IEC-6 cytotox	Ba/F3 V617F tox	FID counter	BaF3 parental	GPR7 antag	IEC-6 tox confirm
Cc1cccc(-c2csc(N)c2C(=O)OC(C)C)c1	n	n	n	n	n	n	x
CCn1c(=O)c2cc(C(=O)NCCCOC)sc2c2ccccc21	n	22	x	n	x	n	n
Cn1cc([N+](=O)[O-])c(C(=O)Nc2nc(-c3ccc(Cl)cc3)cs2)n1	n	37	n	n	28	n	56
Cc1ccc(C)c(NC(=O)Cn2nc([N+](=O)[O-])c(Br)c2C)c1	n	n	n	n	n	n	x
Cc1ccc2c(c1)sc(-c1ccc(N(C)C)cc1)[n+]2C	n	44	x	n	x	n	30
CC(=O)CC1OC(=O)C(Br)=C1NCc1ccccc1 (configuration not stated)	n	34	75	n	28	n	n
CS(=O)(=O)c1ccc(C(=O)N2CC(=O)Nc3ccccc32)cc1	n	n	x	n	x	n	x
CC(NCC(O)COc1ccc2ccccc2c1)c1ccccc1 (configuration not stated)	n	53.0	x	n	x	n	n
Nc1nc(C(=O)N2CCOCC2)nn1S(=O)(=O)c1ccc(Cl)cc1	n	n	n	n	n	n	x
CCOc1ccc(N(Cc2cc3ccc(C)cc3[nH]c2=O)S(=O)(=O)c2ccccc2)cc1	n	22	x	n	x	n	n
CCCn1c(-c2ccc(C(=O)OC)cc2)nc2c1c(=O)[nH]c(=O)n2Cc1ccccc1	n	n	x	n	x	n	x
CCn1c(=O)c2cc(C(=O)NCCC(C)C)sc2c2ccccc21	n	n	x	n	x	n	x
Cc1ccc(NC(=O)/C=C/c2ccco2)nc1	n	86	85	n	82	n	57
Cc1c(Cl)cccc1NC(=O)c1cc(-c2ccco2)on1	n	n	x	n	x	n	x
O=C(Nc1ccccc1N1CCCC1)c1ccc([N+](=O)[O-])o1	n	66	x	n	x	n	n
CCOC(=O)Nc1nc(-c2ccccc2)c(C(=O)c2ccccc2)s1	n	86	80	n	80	n	58
COc1cccc(CNC(=O)C(c2ccc(Cl)cc2)C(C)C)c1 (configuration not stated)	n	n	n	n	n	n	x
CCOC(=O)CSC1=Nc2ccccc2C2=NC(CC(=O)NCc3ccc(OC)cc3)C(=O)N12 (configuration not stated)	n	n	n	n	n	n	x
Cc1cccc(C(=O)NC(C(=O)Nc2nc(-c3ccccn3)cs2)C(C)C)c1 (configuration not stated)	n	49	n	n	n	n	42
Cc1cc(=O)oc2cc(OCCCC[n+]3ccccc3)ccc12	n	n	n	n	n	n	x
Cc1coc2c(C)c3oc(=O)c(CCC(=O)NCCN4CCOCC4)c(C)c3cc12	n	n	x	n	x	n	x
Cc1ccc(C)c(Nc2cc(C)nc(-c3ccccc3O)n2)c1	n	48	x	n	x	n	27
Cc1cc(NCCCn2ccnc2)n2ncc(-c3ccc(Cl)cc3)c2n1	n	33	n	n	n	n	27
Cc1cccc(C(=O)Oc2ccc(/C=N/NC(=O)c3cc(O)cc(O)c3)cc2)c1	n	n	x	n	x	n	x
COc1ccc(C(=O)OCC(=O)Nc2nc3c(F)c(F)c(F)cc3s2)cc1OC	n	n	n	n	n	n	x
SMILES	KLF5 inh	IEC-6 cytotox	Ba/F3 V617F tox	FID counter	BaF3 parental	GPR7 antag	IEC-6 tox confirm
COc1ccc(CN(C)c2ncnc3sccc23)c(OC)c1OC	n	23	x	n	x	n	n
Clc1ccc2nc(COc3ccccc3)[nH]c2c1	n	27	x	n	x	n	n
CCN1C(=O)C(O)(C2COC(C)(C)CC2=O)c2ccccc21 (configuration not stated)	n	n	n	n	n	n	x
COc1cccc(C(=O)COc2ccc3c(C)cc(=O)oc3c2)c1	n	28	x	n	x	n	n
O=C(O)[C@H](Cc1ccccc1)NC(=O)N1CCCCCC1	n	n	x	n	x	n	x
COc1ccc(C2=NOC(C(=O)NCc3cccs3)C2)cc1OC (configuration not stated)	n	52	87	n	76	n	51
O=C(/C=C/c1ccco1)Nc1cccnc1	n	n	n	n	n	n	x
Cc1ccc(NS(=O)(=O)c2ccc(-c3cnc(C4CC4)o3)cc2)cc1	n	56	x	n	x	n	32
CCOc1ccc2nc(NC(=O)c3ccoc3C)sc2c1	n	26	27	n	28	n	36
CCNC(=S)NNc1nncc2ccccc12	n	n	n	n	n	n	x
COC(=O)[C@@H]1Cc2c([nH]c3ccccc23)C(C)(C)N1C(=O)CCl	n	95	x	n	x	n	36
CCCCN(CC)CCNC(=O)c1cn(-c2ccc(Cl)cc2)c(=O)c2ccccc12	n	n	n	n	n	n	x
NC(=S)N/N=C/c1ccc(C(F)(F)F)cc1	n	39	66	n	35	n	n
COc1cccc(-n2nc(-c3ccnn3-c3ccccc3)c(=O)n(C)c2=O)c1	n	n	n	n	n	n	x
CCN1C(=S)N[C@@H](c2cccc(F)c2)C(C(=O)OC)=C1C	n	n	x	n	x	n	x
O=S(=O)([O-])CCC[n+]1ccc(Oc2ccccc2)cc1	n	n	x	n	x	n	x
O=C(NCc1ccc2c(c1)OCO2)c1c(Cl)cccc1Cl	n	n	x	n	x	n	x
Cc1ccc(NC(=O)[C@H](Cc2c[nH]c3ccccc23)NC(=O)[C@@H]2Cc3ccccc3CN2)c(C)c1	n	32	x	n	x	n	n
O=C(O)c1ccc(N/N=C/c2ccc(-c3ccc(Br)cc3)o2)cc1	n	28	x	n	x	n	28
CCN(CC)S(=O)(=O)c1ccc(OC)c(NS(=O)(=O)c2ccc(F)cc2)c1	n	n	n	n	n	n	x
CCOC(=O)C1=C(C)NC(C)=C(C(=O)OCC)C1C(=O)OCC(=O)NC	n	n	n	n	n	n	x
O=C(Cc1ccc(Cl)cc1)NCCc1c[nH]c2ccccc12	n	n	x	n	x	n	x
Fc1ccc(-c2csc(Nc3ccccn3)n2)cc1	n	32.3	x	n	x	n	n
COc1cccc(Oc2cnc(N)nc2-c2ccc(OC)cc2O)c1	n	45	68	n	62	n	33
CC(=O)Cn1c(CN2CCCCC2)nc2ccccc2c1=O	n	n	n	n	n	n	x
CCOc1ccccc1CNS(=O)(=O)c1ccc(-c2cnc(C3CC3)o2)cc1	n	75	x	n	x	n	55
COC(=O)C1Cc2c([nH]c3ccccc23)CN1 (configuration not stated)	n	n	n	n	n	n	x
O=C(Nc1ccc(S(=O)(=O)N2CCCCCC2)cc1)c1[nH]ncc1[N+](=O)[O-]	n	29	x	n	x	n	n
